# Screening results (PubChem BioAssay)
# aSyn rescue: alpha-synuclein toxicity inhibition in yeast; Yeast expressing alpha-synuclein, growth rescue, BacTiter-Glo, 24 h; Potency, µM (top dose mostly 46.1 µM), hits mostly activators; 0.14% of 370,000 active; AID 652106; also: nearly all actives have a fitted effect of over 65% in size
#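 Rescue of yeast growth: cells expressing toxic alpha-synuclein, induced in galactose at OD600 0.02, incubated with compound 24 h at 30 C. ATP luminescence quantified growth; inhibitors of toxicity appear as activators.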
# Abeta yeast res: restores growth of yeast expressing A-beta42 peptide; yeast expressing A-beta42, growth rescue, OD600, 48 h; response scale: 0% DMSO, 100% iron-clioquinol control; Potency, µM (doses to about 46.1 µM), most hits filed as activators; 0.063% of 410,000 active; AID 1347071; also: nearly all actives have a fitted effect of over 55% in size
#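 Yeast A-beta toxicity model in growth medium with pinned compounds, 48 h at 30 C; growth read as absorbance at 600 nm. Normalized to FeCl3/clioquinol equimolar mix (positive) and DMSO (negative).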
# TDP-43 yeast inh: rescues yeast growth from TDP-43 toxicity; Potency, µM (titrated, usually from 46.1 µM), actives largely listed as activators; AID 652104; 1.8% of 410,000 active; TDP-43 expressing yeast growth rescue, BacTiter-Glo, 24 h; also: nearly all actives have a fitted effect of over 50% in size
#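 Growth rescue of TDP-43-toxic yeast measured as ATP luminescence (BacTiter-Glo). Cells grown to mid-log in raffinose, induced in galactose at OD600=0.02, exposed to compound 24 hr at 30 deg C.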
# FUS yeast rescue: suppressors of FUS proteinopathy in yeast | S. cerevisiae FUS-expressing, growth rescue, OD600, 24 h | Potency, µM (series often up to 76.6 µM), actives largely listed as activators | 0.24% of 390,000 active; also: nearly all actives have a fitted effect of over 55% in size
#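 Yeast expressing FUS under galactose induction, OD 0.005 in 2% galactose medium; compounds in a dilution series, 24 h at 30C. Growth rescue by absorbance at 600 nm; CP55940 positive control, DMSO negative.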
# Numbers stand for hits; 0 = inactive; ? = inconclusive; - = no result given; [ ] = remark or other dose. Only some compounds are listed: those with a hit (about 2.1% of all), similar ones and a draw of the others. Calls follow the shape of the dose curve; as a rule, active = well fitted curve in the direction sought with a large enough effect; inconclusive = small, poorly fitted or top-dose-only effect, or another doubt; inactive = no such curve, though single readings can be large; an effect the other way counts as inactive or inconclusive.
SMILES,aSyn rescue,Abeta yeast res,TDP-43 yeast inh,FUS yeast rescue
COC(=O)[C@@]12CCCN1[C@H](c1ccc(-c3ccccc3)cc1)[C@H]1C(=O)N(C)C(=O)[C@H]12,0,0,0,0
COc1ccccc1C(=O)Nc1c(C(=O)Nc2ccccc2F)oc2ccccc12,-,0,0,0
O=C(Cc1cccs1)NNC(=S)NC(=O)c1ccco1,?,10µM,?,0
O=C(CC1(O)C(=O)N(CCc2ccccc2)c2ccc(Br)cc21)c1ccccc1 (stereo not drawn),0,0,32µM,0
O=S1(=O)CCOC[C@H](Cc2ccccc2)N1Cc1ccc(Cl)cc1,0,0,16µM,0
CCCCCCn1c(=O)n2n(c1=O)[C@@H]1CN(S(=O)(=O)c3ccc(C)cc3)C[C@]1(O)[C@@H](OC(=O)NC1CCCC1)C2,0,0,0,0
O=C1c2ccccc2NC(c2ccc(F)cc2)N1Cc1ccccc1 (stereo not drawn),0,0,20µM,0
CCOc1ccc(S(=O)(=O)N2CCCCC2)cc1NC(=O)Cc1cccc(C(F)(F)F)c1,0,0,0,0
O=C1C=C(c2ccccc2C(F)(F)F)C[C@@H](c2ccc3c(c2)OCO3)C1,0,0,18µM,0
Cc1nc(S(=O)(=O)c2ccc(Cl)cc2Cl)nc2c1CCC2,0,0,0,0
CC(=O)n1c(=O)c2ccccc2c(=O)n1-c1ccccc1,0,0,3.2µM,0
CC(C)(C)n1nc(-c2ccc(F)cc2)c2c(N)ncnc21,?,0,0,0
Cn1c(CC(O)c2nc3ccccc3n2C)nc2ccccc21 (stereo not drawn),0,0,0,0
COc1ccc(NC(=O)N(C)C[C@H]2Oc3ccc(NC(=O)Nc4ccc(C(F)(F)F)cc4)cc3C(=O)N([C@H](C)CO)C[C@@H]2C)cc1,0,0,0,35µM
CCc1ccc(CNC(=O)c2cnc3c(C)cccn3c2=O)cc1,-,0,15.8µM,0
O=[N+]([O-])c1ccc(N2CCN(C(=S)NCc3ccc(Cl)cc3)CC2)cc1,0,5.6µM,?,0
O=C1N[C@@H](Cc2ccccc2)COC(=O)[C@H](Cc2ccc(F)cc2)CC/C=C/C[C@H]1CC(=O)N(CCO)Cc1ccccc1,0,0,0,22.4µM
CCCCC(=O)OC1=C(C(=O)c2ccccc2)N(CC)S(=O)(=O)c2ccccc21,-,0,15.8µM,0
S=C(NCC1CCCCC1)OC1CCC12CCC(c1ccccc1)CC2 (stereo not drawn),-,-,-,0
C[C@@H]1[C@@H](O)C[C@@]2(C[C@H](O)c3cc(Cl)ccc3O2)O[C@H]1c1ccccc1Cl,-,-,-,0
Cc1ccc(C)c(NC(=S)NCCSc2ccc(Cl)cc2)c1,0,0,0,-
COc1cccc(C(=O)Nc2cccc(-c3ccccc3)c2)c1,0,0,17.8µM,0
O=C(Nc1cccc(NC(=O)c2cccc(Cl)c2)c1)c1cccnc1,0,0,0,0
O=C(Cc1cccs1)NNC(=S)NCc1ccc(Cl)cc1,0,0,0,0
O=C(c1cccc(Cl)c1)N1CCC(c2nc3ccccc3o2)CC1,-,0,13µM,0
SMILES,aSyn rescue,Abeta yeast res,TDP-43 yeast inh,FUS yeast rescue
CSc1nc(NCCOCCO)c2sc3nc(-c4ccco4)c4c(c3c2n1)CCC4,0,0,0,?
COc1ccc2c(c1)CC(C(=O)NCc1ccc(F)cc1)CO2 (stereo not drawn),-,0,0[9.22 µM],0
Cc1ccc(-c2cc3ncc(C#N)c(N)n3n2)cc1,0,0,0,0
COc1ccc(Cn2c(=O)sc3ccccc3c2=O)cc1,?,0,11.2µM,0
CCN(CC)C(=O)CSc1nc2ccc(NC(=O)CSc3nccn3C)cc2s1,0,0,0,0
COCCn1cnnc1SCC(=O)Nc1sc2c(c1C#N)CCC2,0,0,0,-
Cc1cccc(OCCCC(=O)NNC(=O)c2ccccn2)c1,?,?,22.4µM,0
Cc1cccc(C)c1NC(=O)c1ccc([N+](=O)[O-])s1,0,0,0,0
COc1cccc(C(C)NC(=S)NCc2ccc(Cl)cc2)c1 (stereo not drawn),0,0,0,0
Nc1ccccc1SCC(O)Cn1ccc2ccccc21 (stereo not drawn),?,0,18µM,0
O=C1C=C(/C=C/c2ccccc2)C[C@@H](c2ccc3c(c2)OCO3)C1,0,0,20µM,0
CC(=O)c1cccc(NC(=S)N2CCc3ccccc32)c1,0,0,?,0
CCCCNC(=S)N1CCN(c2ccccc2Cl)CC1,0,0,13µM,0
C#CCOCCOCCOCCNc1nc(N2CCN(C(=O)CCCCCCCCCCNC(=O)[C@H]([C@@H](C)CC)n3cc(CCCCN=C(N)N)nn3)CC2)nc(N2CCN(C(=O)CCCCCCCCCCNC(=O)[C@H](CCCCN)n3cc(C)nn3)CC2)n1,0,0,0,11µM
CCN(CC)C(=O)CSc1nc2ccc(NC(=O)CSc3nnc(N)s3)cc2s1,0,0,0,10µM
COc1ccc2c(c1)sc1ncc(C(=O)NCc3ccc(Cl)cc3)c(=O)n12,-,0,0,0
Cc1ccc(Cl)c2sc(N3CCN(C(=O)C4CC4)CC3)nc12,-,0,14.1µM,?
O=C(Cn1c2ncccc2c(=O)n1-c1ccccc1)NCc1ccccc1Cl,-,0,0,0
CCOc1ccc(C(C(=O)NCC2CCCO2)N(Cc2cccnc2)C(=O)c2snc(C(N)=O)c2N)cc1 (stereo not drawn),0,0,0,0
O=C(Nc1ccc(F)cc1)OCc1cn(Cc2ccc(F)c(F)c2)nn1,-,-,-,0
COc1ccccc1NC(=O)CN(C)S(=O)(=O)c1ccc2c(c1)c(=O)n(C)c(=O)n2C,-,0,0,0
CCn1c(/C=C2/C(=O)N(C)c3ccccc32)nc2ccccc2c1=O,0,0,14.1µM,0
C=C1CCN(c2ccc(C(=O)O)cc2[N+](=O)[O-])CC1,0,0,?,0
CC(=O)Nc1cc(C(=O)NCc2ccco2)ccc1Sc1ccc(F)cc1,0,0,0,0
CC(C)c1cnc2c(c1SCC(=O)Nc1ccc(OC(F)(F)F)cc1)c(=O)n(C)c(=O)n2C,-,0,0,0
SMILES,aSyn rescue,Abeta yeast res,TDP-43 yeast inh,FUS yeast rescue
COc1cc(OC)cc(-c2c(C#Cc3ccsc3)c3cc(-c4cccc5[nH]cc(C=O)c45)ccc3n2C)c1,0,0,0,?
Cc1ccnc(NC(=O)C2CCCN(S(=O)(=O)c3ccc4[nH]c(=O)ccc4c3)C2)c1 (stereo not drawn),0,0,0,0
C#CCN1C(=O)S/C(=C/C=C/c2ccc(N(C)C)cc2)C1=O,0,0,0,0
CO[C@H]1CC[C@@]2(C)[C@@H](CC[C@@H]3[C@@H]2CC[C@@]2(C)[C@H]3C[C@H](C(=O)O)O[C@]23CCCO3)C1,0,0,15.8µM,0
CCOc1ccc(-c2nc(C#N)c(NCc3ccc4c(c3)OCO4)o2)cc1,0,0,0,0
CCC(=O)N1N=C(c2cccs2)CC1c1ccc(C)cc1 (stereo not drawn),0,0,20µM,0
Cc1oc2ncn(CC(C)C)c(=O)c2c1C(=O)N(Cc1ccccc1)C(C)C,-,0,0,0
CCCOc1ccc(F)cc1-c1cc(C(=O)NCc2ccccc2)[nH]n1,0,0,?,0
COc1ccc(C2=CC(=O)C[C@H](c3ccc4c(c3)OCO4)C2)cc1,0,0,11µM,0
Oc1ccc(C[C@H]2CN([C@@H](Cc3ccccc3)CN3CCCC3CN3C(=S)NC[C@@H]3Cc3ccccc3)C(=S)N2CC2CCCCC2)cc1 (stereo partly drawn),0,0,0,?
Cc1cccc(N2CCN(C(=O)c3noc4c3CCCCC4)CC2)c1C,-,0,15.8µM,0
CCc1nnc(NC(=O)c2nc(S(=O)(=O)Cc3ccc(C)cc3)ncc2Cl)s1,0,0,18µM,0
CC(=O)c1cccc(-c2ccnc3c2CC(C(=O)Nc2ccc(Cl)c(C(F)(F)F)c2)O3)c1 (stereo not drawn),0,0,16µM,0
Cc1ccc(S(=O)(=O)NCCc2sc3nc(-c4ccccc4)nn3c2C)cc1C,-,?,12.6µM,0
O=C(c1ccc(F)cc1)N1CCC(c2nc3ccccc3o2)CC1,-,0,0,0
Cc1cc(SCC2=NNC(=O)C2)c(Cl)cc1Cl,0,0,?,35µM
